Consider one compound from PubChem BioAssay (EPA / NIEHS).

A short description of test [1]: CCTE_Shafer_MEA_dev_firing_rate_mean: CCTE's Neural Network Formation Assay for Mean Firing Rate, Shafer Lab (AID 2284031). In short, it runs like this:
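Primary rat cortical neurons on 48-well MEA plates, exposed from plating day 0 with dosing renewed on DIV 5 and 9. Mean well firing rate over active electrodes, recorded days 5, 7, 9, 12, summarised as trapezoidal AUC.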

A short description of test [2]: CCTE_Shafer_MEA_dev_per_burst_spike_percent: CCTE's Neural Network Formation Assay for Percent of Spikes in a Burst, Shafer Lab (AID 2284032). In short, it runs like this:
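Rat primary cortical neurons on 16-electrode MEA wells, dosed from plating day 0 for 12 days with renewal on DIV 5 and 9; spikes-in-bursts percentage averaged over bursting electrodes, collapsed as AUC across days 5, 7, 9, 12; loss direction versus DMSO.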

Test [3] can be described thus: CCTE_Shafer_MEA_dev_active_electrodes_number: CCTE's Neural Network Formation Assay for Number of Active Electrodes, Shafer Lab (AID 2284040; active means hit-call score of the fitted dose curve at least 0.9, where 1 is the maximum). In a few lines: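 Primary rat cortical neurons on 16-electrode MEA wells, exposed from day 0 through day 12 with compound renewed at DIV 5 and 9 feeds. Active electrodes (mean firing ≥5 spikes/min) counted at DIV 5, 7, 9, 12; trapezoidal AUC across days, loss-of-signal versus DMSO.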

Test [4] can be described thus: CCTE_Shafer_MEA_dev_bursting_electrodes_number: CCTE's Neural Network Formation Assay for Number of Bursting Electrodes, Shafer Lab (AID 2284043; active means hit-call score of the fitted dose curve at least 0.9, where 1 is the maximum). In a few lines: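 Read-out is the per-well number of electrodes bursting at least once every 2 minutes, recorded on days 5, 7, 9 and 12 and collapsed by trapezoidal area under the curve. Cultures were primary rat cortical neurons on MEA plates, treated continuously from plating.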

Test [5] in a line: CCTE_Shafer_MEA_dev_per_burst_interspike_interval: CCTE's Neural Network Formation Assay for Burst Interspike Interval, Shafer Lab (AID 2284044).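 Further: mean spike spacing inside bursts as AUC over recordings on days 5 7 9 12.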 In a few lines: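 Spontaneous activity of maturing rat cortical networks is recorded on DIV 5, 7, 9 and 12 under chronic compound exposure beginning at plating. Endpoint: burst interspike interval well-mean, collapsed into trapezoidal AUC and fitted in the negative direction relative to DMSO.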

A short description of test [6]: CCTE_Shafer_MEA_dev_burst_duration_mean: CCTE's Neural Network Formation Assay for Mean Burst Duration, Shafer Lab (AID 2284045). In short, it runs like this:
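Read-out: average first-to-last-spike interval within single-electrode bursts, averaged over bursting electrodes per well, then summarised as area under the curve across days 5, 7, 9 and 12. Developing rat cortical networks were exposed from day 0.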

Test [7] is described as follows: CCTE_Shafer_MEA_dev_interburst_interval_mean: CCTE's Neural Network Formation Assay for Mean Interburst Interval, Shafer Lab (AID 2284046).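 Further: well-mean interburst interval of bursting electrodes as AUC over four recording days; curve fitted for decrease in interburst interval relative to DMSO.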 In a few lines:
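Primary rat cortical neurons on PEI-coated 48-well MEA plates (laminin added with cells at plating) (16 electrodes/well), exposed from plating day 0 with renewal at DIV 5 and 9. Mean inter-burst interval averaged over bursting electrodes, AUC across days 5, 7, 9, 12; DMSO baseline.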

Test [8] can be described thus: CCTE_Shafer_MEA_dev_network_spike_number: CCTE's Neural Network Formation Assay for Number of Network Spikes, Shafer Lab (AID 2284048).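 Further: synchronized bursts across electrodes counted on days 5 7 9 12 and integrated as AUC.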 In short, it runs like this: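 Developing networks of primary rat cortical neurons are treated over 12 days starting at plating, with media and compound fully replaced on DIV 5 and 9. Network spike counts from four recording days are integrated as trapezoidal AUC.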

Test [9] in a line: CCTE_Shafer_MEA_dev_network_spike_peak: CCTE's Neural Network Formation Assay for Mean Number of Electrodes in Network Spike, Shafer Lab (AID 2284049). In short, it runs like this:
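Rat cortical primary culture, 1.5 x 10^5 cells/well, 48-well MEA (16 electrodes/well). Dosing day 0 through DIV 12, full media/compound exchange DIV 5, 9. AxIS adaptive spike detection; AUC over days 5/7/9/12; loss-of-signal vs DMSO.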

Test [10] can be described thus: CCTE_Shafer_MEA_dev_spike_duration_mean: CCTE's Neural Network Formation Assay for Mean Spike Duration, Shafer Lab (AID 2284051).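 Further: mean network spike duration pooled as area under curve over DIV 5 to 12 recordings.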 In short, it runs like this:
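Spontaneous activity was recorded on days 5, 7, 9 and 12 from rat cortical cultures grown on microelectrode arrays and dosed continuously from day 0, with media and compound renewed after the DIV 5 and 9 recordings. Network-spike duration was collapsed by area under the curve.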

Test [11] is described as follows: CCTE_Shafer_MEA_dev_per_network_spike_spike_number_mean: CCTE's Neural Network Formation Assay for Mean Number of Spikes in a Network Spike, Shafer Lab (AID 2284053). In a few lines:
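Mean spike count within each network spike, taken in a 0.05 s window at its peak, was recorded on days 5, 7, 9 and 12 and integrated as trapezoidal area under the curve. Rat cortical cultures on MEA plates received continuous compound from day 0, refreshed at medium changes on DIV 5 and 9.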

A short description of test [12]: CCTE_Shafer_MEA_dev_per_network_spike_spike_percent: CCTE's Neural Network Formation Assay for Percent of Spikes in a Network Spike, Shafer Lab (AID 2284054). In short, it runs like this: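 Rat primary cortical cultures, 1.5 x 10^5 cells/well on MEA. Continuous compound exposure d0–12, medium/compound renewed DIV 5, 9. Network-spike spike % (0.05 s peak window), AUC over 4 recordings, DMSO baseline.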

A short description of test [13]: CCTE_Shafer_MEA_dev_mutual_information_norm: CCTE's Neural Network Formation Assay for Mutual Information Normalization, Shafer Lab (AID 2284091). In a few lines: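 Developing rat cortical networks on 16-electrode MEA wells are treated throughout formation (DIV 0–12). Shared electrode information is recorded four times, converted to area-under-curve, and fitted for decreases against DMSO vehicle.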

Test [14] can be described thus: CCTE_Shafer_MEA_dev_correlation_coefficient_mean: CCTE's Neural Network Formation Assay for Mean Correlation Coefficient, Shafer Lab (AID 2284093). In short, it runs like this:
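Primary rat cortical neurons on PEI-coated 48-well MEA plates (16 electrodes/well) were exposed from plating day 0 through DIV12, with compound renewed at DIV5 and 9. Pairwise spike correlations were averaged per well; trapezoidal AUC across DIV5, 7, 9, 12.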

Test [15] can be described thus: UKN2_HCS_IMR90_neural_migration: University of Konstanz (UKN) Leist Lab Neural Crest Cell Migration Assay in human induced IMR90 Pluripotent Stem Cells (UKN2) (AID 2284204). The following applies: actives raise or lower the signal. In short, it runs like this: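 Migration of human IMR90-derived neural crest cells into a stopper-defined gap is imaged after 24 h chemical treatment. Activity is fitted bidirectionally relative to DMSO.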

The nature of test [16]: IUF_NPC1b_proliferation_BrdU_72hr: Leibniz Research Institute for Environmental Medicine (IUF) 72-hour Neural Progenitor Cell Bromodeoxyuridine (BrdU) Proliferation Assay (NPC1b) (AID 2284207). In short, it runs like this:
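Proliferation of primary human neural progenitor cells: 72 h compound treatment at 37C, 5% CO2, pH 7.2-7.6, in EGF/FGF-containing medium. Readout is BrdU uptake (last 16 h) by chemiluminescent ELISA, normalised to DMSO.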

A short description of test [17]: IUF_NPC1a_proliferation_area_72hr: Leibniz Research Institute for Environmental Medicine (IUF) 72-hour Neural Progenitor Cell Proliferation Area Assay (NPC1a) (AID 2284208). In a few lines: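 Measured in 3D suspension: each well held one primary hNPC sphere grown with EGF and FGF at pH 7.2-7.6. Compound stayed on for 72 h, then area was imaged; spheres lacking growth factors defined reduced proliferation.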

A short description of test [18]: IUF_NPC1_viability_72hr: Viability Assessment at 72 hours in the Leibniz Research Institute for Environmental Medicine (IUF) Neural Progenitor Cell Proliferation Assay (NPC1) (AID 2284209). In a few lines: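 Single spheres (0.25-0.35 mm) of human fetal cortex-derived neural progenitor cells were grown in proliferation medium with EGF and FGF at 37C and 5% CO2. They were exposed for 72 h without renewal, and viability was read by alamar blue resorufin fluorescence.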

The nature of test [19]: CCTE_Mundy_HCI_Cortical_Synap_Neur_Matur_NeuriteSpotCountPerNeuriteLength: CCTE's Synaptogenesis and Neurite Maturation Assay in rat cortical cells for Neurite Spot Count per Neurite Length, Mundy Lab (AID 2284210). In a few lines:
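Primary rat cortical neurons, compound exposure DIV 7–12, 288.33 h endpoint. Hoechst, anti-MAP2 and anti-synaptophysin labelling; neurite-associated puncta per neurite length scored by automated imaging relative to DMSO controls.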

The nature of test [20]: CCTE_Mundy_HCI_Cortical_Synap_Neur_Matur_BPCount: CCTE's Synaptogenesis and Neurite Maturation Assay in rat cortical cells for Branch Point Count, Mundy Lab (AID 2284211). In a few lines: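 Rat primary cortical cultures, AraC added DIV 5; chemicals dosed DIV 7 through DIV 12. Fixed cells stained for MAP2, synaptophysin and Hoechst; neurite branch points counted by automated high-content imaging, fitted relative to DMSO.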

A short description of test [21]: CCTE_Mundy_HCI_Cortical_NOG_NeuriteCount: CCTE's Neurite Outgrowth Assay in rat cortical cells for Neurite Count, Mundy Lab (AID 2284212).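 Further: cells fixed about two days after chemical exposure began.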 In a few lines:
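Neurite number per cell from high-content imaging of betaIII-tubulin immunostaining, with Hoechst nuclear counterstain.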

The nature of test [22]: CCTE_Mundy_HCI_Cortical_NOG_NeuriteLength: CCTE's Neurite Outgrowth Assay in rat cortical cells for Neurite Length, Mundy Lab (AID 2284213). In a few lines:
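Neurite length was read by high-content imaging of βIII-tubulin-labelled neurites in rat primary cortical cultures. Activity was fitted relative to DMSO.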

Results filed as inconclusive are left out. Active and inactive are the calls of the source. How the source made its calls, unless noted: active means hit-call score of the fitted dose curve at least 0.9, where 1 is the maximum; inactive means score below 0.9.

Turning to `CC(C)c1nn(C(=O)NC(C)(C)C)c(=O)n1N`, the call in test [1], in test [2], in [3], in test [4], in test [5] and in test [6] was inactive. The call in test [7], in [8], in test [9], in test [10], in test [11] and in [12] was inactive. Besides, the outcome in test [13], in test [14], in test [15], in [17], in [18] and in test [19] was inactive. In addition, the compound was classed as inactive in test [20], in test [21] and in [22]. Further, the AC50 in test [16] was 2.01 µM (active).
